Data on 35 compounds can be found in PubChem BioAssay (NCATS).

Inconclusive results are not listed. Unmarked numbers belong to inactive results. Active and inactive are the calls of the source. Calls come from the whole dose curve; as a rule, active = well fitted inhibition curve with a large enough effect; inconclusive = small, poorly fitted or top-dose-only effect; inactive = flat fitted curve, though single readings scatter.
% is set by controls: 0 for no effect and ±100 for the full control effect; potency is the fitted concentration of half-maximal effect.

The first assay relates to HEK293. Kind of assay: Cytotoxic Profiling of Annotated Libraries Using Quantitative High-Throughput Screening (AID 1296008). Note: nearly all actives have a fitted effect of over 60% in size. The conditions noted are these: Five cell lines viability, CellTiter-Glo ATP luminescence, 48-72 h; max response: hits give low values. The essentials:
(§1)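 Cells exposed to compounds for 48 or 72 hr at 37 degrees Celsius. Viability read as ATP-coupled luminescence with CellTiter-Glo after 10 min at room temperature.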
(ATP-based viability assays read luminescence as a measure of living cells.)
Consider `CC1CC(=O)C2=C(C1)C1OC1C1(O)C2C(=O)c2cccc(O)c2C1O` (stereo not given), for which the max response was -91.9%.
In the case of `N#Cc1ccnc(Nc2cc(C3CCN(C4COC4)CC3)cc(N3CCC(F)(F)C3)n2)c1`, the Potency was 8.31 µM (active).
In the case of `CC(C)c1ccccc1OC(=O)NCCc1ccc2ccccc2c1`, the max response was 2.54%.
With `COc1ccc(-c2cc3onc(-c4ccncc4)c3c(=O)n2C)cc1`, the Potency is 1.3 µM (active).
On the same count and under the same terms, next, `CC[C@@H](C)Nc1cc(C(=O)NC2CC3CCC(C2)N3c2ccc(C(=O)C3CC3)cn2)c(C)cc1C(N)=O` (stereo not given in full): 0.13 µM (active).

The next assay deals with HaCat. The assay is described as above. To be noted: Five cell lines viability, CellTiter-Glo ATP luminescence, 48-72 h; max response: hits give low values. Put shortly: as §1
For `C=C1C(=O)O[C@@H]2C3C(=C(C)[C@@H](O)[C@@H](OC(=O)/C(=C/C)COC(C)=O)[C@@H]12)C(=O)[C@H]1O[C@@]31C` (stereo not given in full), the Potency was 3.17 µM (active).
Turning to `Cc1ccc(C(=O)Nc2ccc(CN3CCN(C)CC3)c(C(F)(F)F)c2)cc1C#Cc1cnc2[nH]ncc2c1`, the Potency was 1.64 µM (active).
Take `CCOC(=O)[C@@]1(CCCCCCOc2ccc(Cl)cc2)CO1`: the max response is 3.74%.
As for `CC(/C=C/C(=O)NO)=C\[C@@H](C)C(=O)c1ccc(N(C)C)cc1`, the Potency is 0.92 µM (active).
As for `C#CCCCn1cc(-c2cccc3c2N[C@H](C)CC(=O)N3)cn1`, the max response is 0.674%.
Consider `C=CC(=O)Nc1ccc2ncnc(Nc3cccc(Br)c3)c2c1`, for which the Potency was 0.0461 µM (active).
Same read-out and setting: with `CCCC1(CCC)CCC2(CCN(CCCN(CC)CC)C2)CC1` the figure was 4.61 µM (active).
Still for that read-out and setting: next, `N#Cc1ccc(Nc2nc(-c3ccc(O)cc3O)cs2)cc1C(F)(F)F`: 7.31 µM (active).
Turning to `CCc1cc(C(N)=O)ccc1-n1nc(C(C)C)c2c(-n3cnc(-c4cnn(C)c4)c3)ccnc21`, the max response is -102%.
Still for that read-out and setting: next, `Nc1nc(O)c(C2=C3C(=Nc4ccccc43)C(=O)NCC2)[nH]1`: -1.91%.
Turning to `C=CC(=O)Nc1cccc(Nc2nc(Nc3ccc(NC4CN(CCF)C4)cc3OC)ncc2C(F)(F)F)c1`, the Potency is 3.66 µM (active).
With `FC(F)(F)c1ccc(/C=C/c2nc(COc3ccc(CCCCn4ccnn4)cc3)co2)cc1`, the max response was -23.7%.
Still for that read-out and setting: next, `COc1cc(O)cc(OC2OC(CO)C(O)C(O)C2O)c1` (stereo not given): -5.91%; `CN[C@@H]1[C@H](O[C@H]2[C@H](O[C@@H]3[C@@H](O)[C@H](O)[C@@H](N=C(N)N)[C@H](O)[C@H]3N=C(N)N)O[C@@H](C)[C@]2(O)CO)O[C@@H](CO)[C@H](O)[C@H]1O`: -0.834%.
On to `CC(C)NCCCn1c(Sc2cc3c(cc2I)OCO3)nc2c(N)ncnc21`, for which the Potency is 0.231 µM (active).
Consider `O=c1cc(NCCCN[C@@H]2CCOc3c(Br)cc(Br)cc32)[nH]c2ccsc12`, for which the max response is -8.13%.
For the compound `COC1=CC(=O)C[C@@H](C)[C@@]12Oc1c(Cl)c(OC)cc(OC)c1C2=O`, the max response was -90.1%.
As for `COC(C)(C)CCn1nc(Nc2c(C)cccc2C)c2cnc(Nc3ccc(OCCN4CCCC4)c(F)c3)nc21`, the Potency was 1.3 µM (active).
Still for that read-out and setting: next, `CCNC(=O)c1noc(-c2cc(Cl)c(O)cc2O)c1-c1ccc(OC)cc1`: 0.259 µM (active); `COc1ccc(N(C(=O)Nc2c(C)cccc2C)c2cc(Nc3ccc(N4CCN(C)CC4)cc3)ncn2)c(OC)c1`: 7.31 µM (active).
On the same count and under the same terms, with `COc1cc(O)c2c(c1)C1OC1C[C@H](O)[C@H](O)C(=O)/C=C\C[C@H](C)OC2=O` (stereo not given in full) the figure was 8.2 µM (active).
With `C=C1CC[C@@H]2[C@](C)(CO)[C@H](O)CC[C@@]2(C)[C@@H]1C/C=C1/C(=O)OCC1O` (stereo not given in full), the max response is -10.5%.
Turning to `O=C(Nc1ccc(Cl)cc1)C1CCCN(C(=O)c2cccc(-c3ccco3)c2)C1` (stereo not given), the max response was -30%.
The same measure, in the same setting: with `C=C(C)Cn1c(SCC(=O)c2cccs2)nc2sc3c(c2c1=O)CCCC3` the figure was 2.85%.
In the case of `CC#CC(=O)Nc1ccc2ncnc(Nc3cccc(Br)c3)c2c1`, the Potency was 0.0326 µM (active).
`Cc1cc(-c2nc(-c3ccc(OC(F)(F)F)cc3)no2)nn1Cc1ccnc(N2CCN(C3CC3)CC2)c1`: the max response was 4.17%.
Same read-out and setting: with `CC(C)S(=O)(=O)NC[C@H](C)c1ccc(-c2ccc(CCNS(C)(=O)=O)cc2)cc1` the figure was 2.78%.
On to `O=C(Cc1cccc(OC(F)(F)F)c1)Nc1ccc(CCCCc2nnc(NC(=O)Cc3ccccn3)s2)nn1`, for which the Potency is 23.4 µM (active).
The same measure, in the same setting: with `C=C(C)C(=O)OC1CC2(C)OC(=CC2=O)C(=C)CC2OC(=O)C(=C)C12` (stereo not given) the figure was 5.08 µM (active).
Take `Cc1nnc(C[C@@H]2C=C(c3ccc(Cl)cc3)c3ccccc3-n3c(C)nnc32)o1`: the max response is -1.46%.
